ALOX12 inh – blocks human arachidonate 12S-lipoxygenase; purified 12hLO, xylenol orange hydroperoxide absorbance; Potency, µM (highest dose often 108 µM), for inactives: at the top dose activity change, negative = inhibition, most hits filed as inhibitors; actives 1.1% (n = 580,000); AID 1671190; further: potency means the concentration at half of the fitted maximal effect
Target sequence (P18054 whole entry, looked up): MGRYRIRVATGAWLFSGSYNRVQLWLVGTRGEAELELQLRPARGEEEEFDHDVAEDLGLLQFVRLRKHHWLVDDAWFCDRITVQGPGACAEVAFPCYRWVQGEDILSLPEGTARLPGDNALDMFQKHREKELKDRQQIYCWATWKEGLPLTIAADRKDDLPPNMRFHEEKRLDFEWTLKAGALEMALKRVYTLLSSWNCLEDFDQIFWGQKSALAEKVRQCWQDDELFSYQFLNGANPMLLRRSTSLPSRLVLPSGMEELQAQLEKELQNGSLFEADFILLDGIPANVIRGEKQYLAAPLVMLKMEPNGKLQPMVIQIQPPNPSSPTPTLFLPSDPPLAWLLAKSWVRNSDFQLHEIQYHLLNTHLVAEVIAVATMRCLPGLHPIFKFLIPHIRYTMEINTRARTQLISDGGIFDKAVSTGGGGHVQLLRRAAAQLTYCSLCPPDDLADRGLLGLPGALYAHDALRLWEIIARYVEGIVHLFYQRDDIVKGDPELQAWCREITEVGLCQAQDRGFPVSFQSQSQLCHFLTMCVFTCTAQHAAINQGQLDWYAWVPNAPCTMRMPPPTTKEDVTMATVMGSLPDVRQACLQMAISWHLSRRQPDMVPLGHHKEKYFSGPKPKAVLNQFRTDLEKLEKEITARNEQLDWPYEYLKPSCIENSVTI
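Hydroperoxide product was detected by ferrous iron/xylenol orange as the 573 to 405 nm absorbance ratio. Arachidonic acid at 40 uM (final) was turned over for 30 min at room temperature by 150 nM human 12hLO, pH 7.0 Hepes buffer, after 15 min compound preincubation.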
DT40 TDP1 CPT – growth inhibition of DT40 Tdp1-/-;hTDP1 cells with camptothecin (screen for TDP1 inhibitors). chicken DT40 Tdp1-/-;hTDP1 cells + 20 nM CPT, ATP luminescence, 48 h. Potency, µM (top dose mostly 46.2 µM), inactives show at the top dose activity change, negative = growth inhibition, most hits filed as inhibitors. actives 12% (n = 420,000); further: potency means the concentration at half of the fitted maximal effect; nearly all actives have a fitted effect of over 55% in size
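Chicken DT40 Tdp1-/- cells stably complemented with human TDP1 were seeded at 400 cells/well in medium containing 20 nM camptothecin, exposed to pin-transferred compounds, and grown at 37 °C for at least 48 hr. Viability was read as ATP luminescence.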
DT40 TDP1 no CPT – qHTS for Inhibitors of human tyrosyl-DNA phosphodiesterase 1 (TDP1): qHTS in cells in absence of CPT; DT40 Tdp1-/- hTDP1 cells, no CPT, ATP luminescence, 48 h; actives 15% (n = 420,000); Potency, µM (series often up to 46.2 µM), for the others: at the top dose activity change, negative = growth inhibition, hits mostly inhibitors; AID 686978, 2013; further: potency means the concentration at half of the fitted maximal effect; nearly all actives have a fitted effect of over 55% in size
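Growth kinetics read by CellTiter-Glo luminescence after ≥48 hr at 37 °C. Cells: DT40 Tdp1-/- stably carrying human TDP1, 400 per well, compound exposure in the absence of CPT (DMSO vehicle).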
HT1080 IDH1KD tx – toxicity to HT-1080 IDH1 knockdown cells (counter line). actives 2% (n = 360,000). HT-1080 IDH1 knockdown viability, ATP luminescence, 48 h. Potency, µM (series often up to 46.1 µM), for inactives: top-dose activity, negative = toxicity, actives largely listed as cytotoxic;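 further: potency means the concentration at half of the fitted maximal effect; 0% = DMSO wells and -100% = cell-free medium wells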
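Luminescent ATP read-out (CellTiter-Glo, 10 min at room temperature) after 48 h compound exposure at 37 °C gave viability of IDH1-knockdown HT-1080 cells. Activity was normalised to DMSO and cell-free wells, then fitted as concentration-response curves.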
IL-1B inflam inh – blocks inflammasome-driven IL-1 beta release; THP-1 LPS/ATP IL-1B secretion, AlphaLISA, 16 h; hits give low values; activity change, % at 57.5 µM; actives 4.7% (n = 360,000); in the data active means activity change below about -50%; inconclusive means mostly about -30% to -49%
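Secreted IL-1B measured by AlphaLISA bead assay after 16 h compound exposure of THP-1 cells; compounds (final up to 57.5 uM) added 1 h before LPS (250 ng/mL) and ATP (1.25 mM) stimulation; lower signal means less secretion.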
HT1080-NT tox – kills 2HG-producing HT-1080-NT fibrosarcoma cells | actives 1.6% (n = 360,000) | HT-1080-NT fibrosarcoma viability, CellTiter-Glo ATP luminescence, 48 h | AID 686970 | Potency, µM (doses to about 46.1 µM), inactives show at the highest dose activity, negative = less viability, most hits filed as cytotoxic;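 further: NT is the 2HG producing partner of a matched IDH1 knockdown line; potency means the concentration at half of the fitted maximal effect; 0% = DMSO-treated cells and -100% = media-only wells without cells; nearly all actives have a fitted effect of over 55% in size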
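Fibrosarcoma NT cells, 750 per well in 5% FBS RPMI, were exposed to compound for 48 hours. Viability: CellTiter-Glo luminescence.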
Numbers without * were called inactive; ? = inconclusive; nt = no result shown; [ ] = dose if it differs, or a comment. The full list was thinned out, with hits kept by preference. Unless noted, the call rests on the fitted dose curve; in most records, active means well fitted curve in the direction sought with a large enough effect; inconclusive means small, poorly fitted or top-dose-only effect, or another doubt; inactive means no such curve, though single readings can be large; an effect the other way counts as inactive or inconclusive. Unless noted, on the % scale 0 is the no-effect control and ±100 the full control effect.

SMILES	ALOX12 inh	DT40 TDP1 CPT	DT40 TDP1 no CPT	HT1080 IDH1KD tx	IL-1B inflam inh	HT1080-NT tox
Cc1cccc(OCC(=O)N2C[C@@H](CO)[C@H](N(C)C)C2)c1	40%	nt	nt	nt	nt	nt
O=C1C(I)=CC(=C(c2cc(I)c(O)c(I)c2)c2ccccc2C(=O)O)C=C1I	5.1µM*	?	?	nt	nt	nt
COCCN1C[C@H]2CN(CC3CC3)CCN2C1=O	-3%[176 µM]	nt	nt	nt	nt	nt
CC1OC(O[C@@H]2C(O)CC(O[C@@H]3C(O)C[C@@H](OC4CC[C@]5(C)[C@H](CC[C@H]6[C@@H]5CC[C@]5(C)C(C7=CC(=O)OC7)C(O)C[C@@]65O)C4)OC3C)OC2C)CC(O)C1O (some centres not stated)	nt	0%	-14%	nt	nt	nt
Cc1ccc(C(=O)N2CCC3(CC2)c2nccn2-c2ccccc2CN3CC(C)C)cc1F	7%	nt	nt	nt	nt	nt
CCN1C[C@@H]2[C@@H]3C(=O)N(Cc4ccccc4)C(=O)[C@@H]3[C@](CC)(C1=O)N2C(=O)c1ccc(C(C)(C)C)cc1	4%	?	?	0%	23	0%
O=S(=O)(c1ccc2ccccc2c1)N1Cc2cc(Br)ccc2-n2nncc2C1	-1%	nt	nt	nt	nt	nt
COC(=O)C1=C(c2cccc(C#N)c2)C[C@@H]2CC[C@H]1N2C(=O)NCc1cccc2ccccc12	-18%	?	-29%	-9%	-18	2%
CC(Cc1cccc(Cl)c1)NC(=O)CCCNC(=O)C1CC1 (configuration not stated)	2%	nt	nt	nt	nt	nt
C[C@H]1CCC/C=C/[C@@H]2C[C@H](O)C[C@H]2[C@@H](O)/C=C/C(=O)O1	0%	0.18µM*	0.58µM*	0.15µM*	-54*	?
CCOC(=O)[C@]12Cc3ccccc3[C@H]1N(CCC(=O)OC)C(=O)c1cc(OC)ccc12	?	?	?	?	-118*	?
N#CSCC(=O)N1c2ccccc2CCc2ccccc21	-5%	5.8µM*	7.3µM*	23µM*	-51*	?
O=[S+]1([O-])NC2(CCN(CC3CCCCC3)C2)COc2ccncc21 (configuration not stated)	6%[6.33 µM]	nt	nt	nt	nt	nt
C=C[C@H]1CN2CC[C@H]1C[C@@H]2CNS(=O)(=O)c1ccc(NC(C)=O)cc1	19%[176 µM]	nt	nt	nt	nt	nt
C[C@]1(O)CCC2C3CC[C@@H]4CC(=O)CC[C@]4(C)C3CC[C@@]21C (some centres not stated)	-15%	18µM*	?	4%	14	11%
CCCCOc1ccc(C(=O)NCC(=O)N2CCN(C/C=C/c3ccccc3)CC2)cc1	5%	?	16µM*	-18%	23	-10%
CCCCCn1c(=O)c(C(=O)Nc2cccc(C)n2)c(O)c2ccccc21	-7%	29%	?	11%	33	26%
CN(Cc1ccccc1)C[C@H]1CN2CC[C@H]1C[C@@H]2CNC(=O)c1ccc(C(F)(F)F)cc1	-13%	nt	nt	nt	nt	nt
COc1ccc(C2=NCC(=O)N(CC(=O)Nc3ccc(F)cc3)c3sc4c(c32)CCCC4)cc1	-4%	nt	nt	nt	nt	nt
COC(=O)C1=C(c2c(C)noc2C)C[C@@H]2CC[C@H]1N2C(=O)N1CCOCC1	0%	-10%	3%	2%	11	11%
Cc1ccc(Cn2c(=O)n(CCCCC(=O)NCc3ccccc3Cl)c(=O)c3ccccc32)cc1	-20%	4.6µM*	5.2µM*	nt	nt	nt
COc1ccc(CNC(=O)CSCc2cnn(-c3ccccc3)c2-n2cccc2)cc1OC	-20%	15µM*	13µM*	nt	nt	nt
CN1CCN(C(=O)Cc2c[nH]c3ncc(-c4ccc(CO)cc4)cc23)CC1	5%[176 µM]	nt	nt	nt	nt	nt
COC(=O)C1=C(c2ccc(-c3ccccc3)c(F)c2)C[C@@H]2CC[C@H]1N2C(=O)NCCOc1ccccc1Cl	5%	?	?	-17%	?	-25%
CC1=CC(=O)NP(=O)(Oc2ccc3ccccc3c2)N1 (configuration not stated)	0%	9.2µM*	10µM*	-1%	24	3%
SMILES	ALOX12 inh	DT40 TDP1 CPT	DT40 TDP1 no CPT	HT1080 IDH1KD tx	IL-1B inflam inh	HT1080-NT tox
Cc1cccc(-n2c(/C=C/c3cccc4ccccc34)nc3ccccc3c2=O)c1	7%	9.2µM*	6.5µM*	nt	nt	nt
Cc1ccc(-c2nn(Cc3ccccc3)cc2C=O)cc1C	-4%	?	16µM*	-2%	-22	-4%
O[C@H]1[C@H](NCc2ccncc2)[C@H]2CO[C@H](O2)[C@@H]1N1CCOCC1	-23%[176 µM]	nt	nt	nt	nt	nt
CNC(=O)Oc1cccc(-c2cn3cc(OC(=O)NC)ccc3n2)c1	5%	?	21µM*	-9%	14	-12%
CNC(=O)c1ccc(N2C(=S)N(c3ccc(C#N)c(C(F)(F)F)c3)C(=O)C23CCC3)cc1F	-3%[57.4 µM]	nt	nt	nt	nt	nt
CC[C@]1(C(=O)OC)[C@H]2C(=O)N(Cc3ccccc3)C(=O)[C@H]2[C@H]2CN=C(SCc3ccc(C)cc3)N21	-23%	?	18µM*	2%	19	0%
CCCCCn1c(=O)c(C(=O)NCc2ccncc2)c(O)c2ccccc21	13%	?	?	-29%	92	-19%
Cc1nc(-c2ccccc2)cc([C@H]2CN3CC[C@H]2C[C@@H]3CNS(=O)(=O)Cc2ccccc2)n1	69%	nt	nt	nt	nt	nt
CCOC(=O)C1(c2ccccc2)CCN(CCC(=O)Nc2ccc(F)cc2)CC1	-12%	?	?	-5%	-21	-8%
Cc1ccc(NC(=O)Cn2cc(C(=O)c3ccccc3)c3ccccc32)cc1	-8%	-92%	?	nt	nt	nt
COc1ccc(NC(=O)CN(C)C(=O)CSC(c2ccccc2)c2ccccc2)cc1	?	-28%	?	-23%	-2	-9%
CCOCCCNC(=O)N1[C@H]2CC[C@@H]1c1cnc(-c3ccccc3)nc1C2	36%	nt	nt	nt	nt	nt
C=CCCC[C@@H]1OC(=O)CNC(=O)C([C@@H](C)CC)NC(=O)[C@@H]2CCCN2C(=O)C([C@@H](C)CC)OC(=O)[C@H](Cc2ccccc2)N(C)C(=O)[C@H](C(C)C)NC(=O)C1(C)C (some centres not stated)	-1%	13µM*	16µM*	?	-52*	?
CCCCCn1c(=O)c(C(=O)Nc2ccccn2)c(O)c2ccccc21	229%	3.7µM*	4.6µM*	-7%	15	-8%
COC(=O)C1=C(c2ccc(F)cc2OCc2ccccc2)C[C@@H]2CC[C@H]1N2C(=O)NCC1CC1	4%	7.3µM*	8.2µM*	-1%	-19	0%
N#CC(C#N)=Cc1ccc(N2CCCC2)cc1	?	-29%	?	-4%	1	-3%
O=C(Cc1cccc(F)c1)N1CCN2CCS(=O)(=O)N(C3CC3)C(=O)C2C1 (configuration not stated)	36%	nt	nt	nt	nt	nt
c1ccc(Nc2cc3c(cn2)CN(CC2CC2)CCN3)cc1	47%[176 µM]	nt	nt	nt	nt	nt
O=C1NC(=O)C(CCc2ccncc2)(CCc2ccccn2)C(=O)N1c1ccc(Br)cc1 (configuration not stated)	11%	10µM*	9.2µM*	-22%	24	-11%

Assay outcomes (PubChem BioAssay)
